Source: ChEMBL document CHEMBL4296183, “CO-ADD screening of NIH NCI Natural Product Set III” (2020)
For part of these data: Results with a measured potency or affinity are listed apart.

Key:
[1] = system: Staphylococcus aureus; assay: Antibacterial activity against Staphylococcus aureus MRSA ATCC 43300 (CO-ADD:GP_020); MIC in CAMBH media using NBS plates, by Resazurin F(560/590); assay type: functional; settings: Concentration 20 uM, ASSAY_TEST Inhibition of Bacterial Growth, detection method Resazurin, Fluorescence (ex560/em590), MEDIA CAMHB, plate type 384well, CORNING #3640, time 18 hr
[2] = system: Acinetobacter baumannii; assay: Antibacterial activity against Acinetobacter baumannii ATCC 19606 (CO-ADD:GN_034); MIC in CAMBH media using NBS plates, by Resazurin F(560/590); assay type: functional; settings: Concentration 20 uM, ASSAY_TEST Inhibition of Bacterial Growth, detection method Resazurin, Fluorescence (ex560/em590), MEDIA CAMHB, plate type 384well, CORNING #3640, time 18 hr
[3] = system: Escherichia coli; assay: Antibacterial activity against Escherichia coli ATCC 25922 (CO-ADD:GN_001); MIC in CAMBH media using NBS plates, by Resazurin F(560/590); assay type: functional; settings: Concentration 20 uM, ASSAY_TEST Inhibition of Bacterial Growth, detection method Resazurin, Fluorescence (ex560/em590), MEDIA CAMHB, plate type 384well, CORNING #3640, time 18 hr
[4] = system: Klebsiella pneumoniae; settings: Concentration 20 uM; ASSAY_TEST Inhibition of Bacterial Growth; detection method Absorption (OD600); MEDIA CAMHB; plate type 384well; NBS; CORNING #3640; time 18 hr
[5] = system: Candida albicans; settings: 20 µM
[6] = system: Cryptococcus neoformans; settings: Concentration 20 uM; ASSAY_TEST Inhibition of Fungal Growth; detection method Resazurin; Absorption (OD600-OD570); plate type 384well; NBS; CORNING #3640

Compound | Inhibition [1] [%] | Inhibition [2] [%] | Inhibition [3] [%] | Inhibition [4] [%] | Inhibition [5] [%] | Inhibition [6] [%]
C=C1C(=O)O[C@@H]2C[C@@H](C)[C@@H]3C=CC(=O)[C@@]3(C)[C@@H](O)[C@H]12 [HELENALIN] | 9.39 | -4.22 | 4.79 | 9.92 | 2.42 | -2.82
CCC/C=C/C=C/C(=O)OC1/C(=C/C(=O)OC)CC2CC(C(C)O)OC(=O)CC(O)CC3CC(OC(C)=O)C(C)(C)C(O)(CC4C/C(=C/C(=O)OC)CC(/C=C/C(C)(C)C1(O)O2)O4)O3 (stereo not given) | 15.23 | -8.5 | 2.2 | 8.82 | -7.78 | -7.31
CC[C@@]1(O)C(=O)OCc2c1cc1n(c2=O)Cc2cc3ccccc3nc2-1 [CAMPTOTHECIN] | 9.46 | -0.94 | 5.98 | 5.61 | 4.14 | -6.71
CC[C@H]1CN2CCc3cc(OC)c(OC)cc3[C@@H]2C[C@@H]1C[C@H]1NCCc2c1[nH]c1ccc(O)cc21 [TUBULOSINE] | 2.68 | -12.49 | 3.63 | -0.53 | 2.67 | -8.19
C=C1C(C)C2C(Cc3ccccc3)NC(=O)C23C(OC(C)=O)/C=C/C(C)(O)CC(C)C/C=C/C3C1O (stereo not given) | -5.72 | -9.16 | -0.68 | -1.52 | 1.45 | -3.95
COc1cccc2c1cc([N+](=O)[O-])c1c(C(=O)O)cc3c(c12)OCO3 [ARISTOLOCHIC ACID] | -13.97 | -2.12 | 5.35 | -1.07 | 8.48 | -6.51
CC(O)CCC(=O)c1ccoc1 (stereo not given) | -1.39 | -6.14 | 1.51 | -0.54 | -0.15 | -5.46
C1CCC(NC2CCCCC2)CC1.COC1C(OC(=O)/C=C/C=C/C=C/C=C/C(=O)O)CCC2(CO2)C1C1(C)OC1CC=C(C)C (stereo not given) | 16.49 | -13.86 | 8.82 | -0.23 | 9.6 | -7.96
CC(=O)OC(C)(C)/C=C/C(=O)[C@](C)(O)[C@H]1[C@H](O)C[C@@]2(C)[C@@H]3CC=C4[C@@H](C=C(O)C(=O)C4(C)C)[C@]3(C)C(=O)C[C@]12C [CUCURBITACIN E] | -16.96 | -9.18 | 4.67 | -1.27 | -1.39 | -7.52
CC(=O)O[C@@H]1[C@@H](O)C2=C3[C@]4(C)[C@@H]1C(C)(C)C(=O)C[C@@H]4[C@]3(O)[C@H](OC(C)=O)[C@@]1(C[C@@H]1C)C2=O | 17.09 | -6.85 | 0.22 | 10.98 | -0.55 | -8.42
CCN1C[C@]2(COC)[C@H](O)C[C@H](OC)[C@]34C1[C@H]([C@H](OC)[C@H]23)[C@]1(OC(C)=O)[C@H]2[C@@H](OC(=O)c3ccccc3)[C@](O)(C[C@H]24)[C@@H](OC)[C@@H]1O | 12.16 | -8.01 | 7.77 | 3.92 | -0.67 | -9.39
CC[C@](C)(O)C(=O)O[C@H]1C(=O)O[C@@H]2C[C@H]3C(C)=C[C@H](O)[C@@H](O)[C@]3(C)[C@H]3[C@@]4(O)OC[C@]32[C@@H]1[C@@H](C)[C@H]4O | 12.34 | -9.38 | 1.71 | 10.36 | 4.77 | -4.27
O=P1(N(CCCl)CCCl)NCCCO1 (stereo not given) [CYCLOPHOSPHAMIDE ANHYDROUS] | 22.17 | -9.14 | 1.21 | 1.43 | -2.64 | -8.46
OC1CN2CC[C@H](O)[C@@H]2C(O)[C@@H]1O (stereo not given in full) | -15.58 | -6.5 | 3.63 | -1.47 | 2.3 | -9.42
CC(C)(O)C1C2OC(=O)C1C1(O)CC3OC34C(=O)OC2C14C (stereo not given) | -15.24 | -3.06 | 2.11 | 1.65 | 3.44 | -6.7
CC12C(=O)C=CCC1=CCC1C2CCC2(O)C(=O)OC3(C)C4CC5(C)C(COC16OC23C5C6=O)C(=O)O4 (stereo not given) | 21.05 | -16.5 | 8.61 | -1.2 | -2.84 | -7.36
CN1CCc2cc3c(cc2[C@H]1[C@@H]1OC(=O)c2c1ccc1c2OCO1)OCO3 [BICUCULLINE] | 11.14 | -4.97 | 3.43 | 11.38 | -1.4 | -11.52
COc1ccc2c3c([nH]c2c1)[C@H](C=C(C)C)N1C(=O)[C@@H]2CCCN2C(=O)[C@@H]1C3 [FUMITREMORGIN] | -0.07 | 0.14 | 5.9 | -0.45 | 1.52 | -5.88
CCCCCC(O)C1C(=O)OC(C)C(O)/C=C/C=C/C=C/C=C/C=C(\C)C(O)C(O)C(O)CC(O)CC(O)CC(O)CC(O)CC1O (stereo not given) | -5.29 | 1.14 | 2.6 | 3.06 | -5.54 | -5.55
CC1CCC2C(C)C(=O)OC3OC4(C)CCC1C32OO4 (stereo not given) | 7.59 | -3.18 | 7.05 | 14.85 | 23.7 | -16.17
CO[C@@H]1[C@H](O)CC[C@]2(CO2)[C@H]1[C@@]1(C)O[C@@H]1CC=C(C)C | 4.97 | 1.38 | 4.31 | 14.33 | 4.27 | -4.91
COc1ccc2c(c1OC)CN1CCc3cc4c(cc3C1C2)OCO4 (stereo not given) [TETRAHYDROBERBERINE] | 10.57 | -8.62 | 7.87 | -2.26 | -1.05 | -13.18
C=C1C(=O)OC2C1CCC(C)C1(O)C=CC(=O)C21C (stereo not given) | -5.72 | -10.47 | 2.36 | 3.79 | -0.93 | -3.28
COc1c2c(c(CC=C(C)C)c3oc(=O)c(-c4ccc(O)cc4)c(O)c13)OC(C)(C)C=C2 [LONCHOCARPIC ACID] | 25.18 | -13.6 | 7.94 | -4.69 | -1.79 | -11.25
COc1ccc(C(=O)O[C@H]2CC[C@@]3(C)[C@@H]4CC[C@H]5[C@]6(O)C[C@H](O)[C@@]7(O)[C@@H](CN8C[C@@H](C)CC[C@H]8[C@@]7(C)O)[C@]6(O)C[C@@]53OC24O)cc1OC | 16.97 | -4.41 | 7.62 | 3.66 | -1.53 | -9.31
COc1ccc2c(c1O)-c1c(OC)c(OC)cc3c1C(C2)N(C)CC3 (stereo not given) | 23.71 | 2.34 | 4.51 | 6.13 | -0.15 | -10.21
C[C@H]1CCC/C=C/[C@@H]2C[C@H](O)C[C@H]2[C@H](O)/C=C/C(=O)O1 [BREFELDIN A] | 11.17 | -7.42 | 11.85 | -5.16 | 51.3 | -9.22
CC1OC(=O)C2CC3CCCCC3C(/C=C/C3CCCC(C)N3C)C12 (stereo not given) | 14.11 | -6.83 | 5.85 | 4.75 | 0.31 | -10.1
COC1C(O)C(C)OC(OC2C(Oc3cccc4c(O)c5c(=O)oc6ccc(C)c7c(=O)oc(c34)c5c67)OC(C)C(O)C2O)C1O (stereo not given) | -17.7 | -6.91 | -0.53 | 2.04 | -2.79 | -9.89
CC1CCC2C(C)C3C(CC4C5CC=C6CC(OC7OC(CO)C(O)C(OC8OC(CO)C(O)C(O)C8O)C7OC7OC(C)C(O)C(O)C7O)CCC6(C)C5CCC43C)N2C1.Cl (stereo not given) | -4.66 | -5.32 | -0.39 | 4.14 | -2.24 | -10.4
